HTT cytoprotect – qHTS Multiplex Assay to Identify Dual Action Probes in a Cell Model of Huntington: Cytoprotection (ATP); AID 1471, 2008; Potency, µM (highest dose often 56.4 µM), inactives show cytoprotection (ATP increase), most hits filed as activators; PC12 HTT-Q103 induced, cytoprotection, ATP luminescence, 40 h; 0.14% of 230,000 active; further: potency means the concentration at half of the fitted maximal effect; % of control where 0% means no effect; nearly all actives have a fitted effect of over 45% in size
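Rat PC12, Q103 Htt exon1-GFP fusion, ecdysone promoter; tebufenozide inducer 100 nM final; compound titration; qHTS, 1500 cells/well; ATPlite luminescent read.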
PKM2 activator – qHTS Assay for Activators of Human Muscle isoform 2 Pyruvate Kinase. Pyruvate kinase PKM (Homo sapiens), P14618. purified PKM2, Kinase-Glo ATP luminescence, activation; response scale: 0% is enzyme alone, no compound. Potency, µM (series often up to 57.5 µM), without a hit: top-dose activation, actives largely listed as activators. 0.34% of 260,000 active; further: potency means the concentration at half of the fitted maximal effect; on the % scale 0 is the no-effect control and ±100 the full control effect; nearly all actives have a fitted effect of over 55% in size
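Purified hPK-M2 (>95%) run at intermediate activity with 0.1 mM ADP and 0.5 mM PEP in 50 mM imidazole pH 7.2, KCl, MgCl2; 1 h room temperature. ATP formed read by Kinase-Glo luminescence; normalized to uninhibited and no-enzyme controls.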
GLA inh pH 4.5 – qHTS Assay for Inhibitors of Human alpha-Galactosidase at pH 4.5; Alpha-galactosidase A (Homo sapiens), P06280; purified enzyme, 4-MU-alpha-Gal fluorescence, pH 4.5; activity change, negative = inhibition, % at 105 µM; 230,000 tested, under 10 active;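 further: 0% = full activity with enzyme and -100% = basal without enzyme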
Target sequence (P06280 whole entry, looked up): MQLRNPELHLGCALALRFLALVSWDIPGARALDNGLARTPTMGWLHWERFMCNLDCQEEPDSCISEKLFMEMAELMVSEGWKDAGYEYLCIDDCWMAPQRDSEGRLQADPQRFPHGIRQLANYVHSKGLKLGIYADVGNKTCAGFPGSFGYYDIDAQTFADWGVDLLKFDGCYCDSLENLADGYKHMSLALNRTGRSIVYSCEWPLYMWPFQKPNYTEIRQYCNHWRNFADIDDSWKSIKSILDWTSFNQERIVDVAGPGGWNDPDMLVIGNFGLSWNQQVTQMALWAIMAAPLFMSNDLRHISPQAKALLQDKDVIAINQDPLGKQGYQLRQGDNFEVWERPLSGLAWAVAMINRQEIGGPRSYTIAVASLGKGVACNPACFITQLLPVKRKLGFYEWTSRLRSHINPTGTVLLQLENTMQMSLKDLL
GLA spleen mod – qHTS Assay for Inhibitors and Activators of Human alpha-Galactosidase From Spleen Homogenate | Potency, µM (top dose mostly 80 µM), inactives show at the highest dose activity change, negative = inhibition, most hits filed as inhibitors | 0.008% of 240,000 active | Alpha-galactosidase A (Homo sapiens), P06280 | human spleen homogenate, 4MU-alpha-Gal fluorescence, 40 min;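 further: potency means the concentration at half of the fitted maximal effect; 0% = enzyme with vehicle and -100% = no enzyme basal signal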
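Fluorogenic readout (Ex 365/Em 440 nm) of 4-methylumbelliferone released from 1 mM 4-MU-alpha-galactoside by spleen homogenate, 40 min at 37C, pH 5.0. Data normalized to no-enzyme and enzyme controls; Hill-equation AC50 from compound titrations.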
HTT aggregate – qHTS Multiplex Assay to Identify Dual Action Probes in a Cell Model of Huntington: Aggregate Formation (GFP) | PC12 HttQ103-GFP aggregates, Acumen cytometry, 40 h | Potency, µM (titrated, usually from 46.1 µM), inactives show at the top dose activity change, negative = inhibition, actives largely listed as inhibitors | 1.1% of 220,000 active | AID 1688, 2009; further: potency means the concentration at half of the fitted maximal effect; on the % scale 0 is the no-effect control and ±100 the full control effect; nearly all actives have a fitted effect of over 60% in size
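Quantitative HTS on tebufenozide-induced (100 nM) PC12 cells stably expressing polyQ103 Huntingtin exon 1–GFP. Reduction of bright GFP aggregates, detected by laser scanning cytometry after lysis, identified actives across the titration.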
* = called active by the depositor; u = inconclusive; x = no result shown; ! = a repeat was not active; [ ] = another dose, or the depositor's remark. In the library only some 1.2% were active in any assay of this set; here they are far more common. The call rests on the fitted dose curve; in most records, active means well fitted curve in the direction sought with a large enough effect; inconclusive means small, poorly fitted or top-dose-only effect, or another doubt; inactive means no such curve, though single readings can be large; an effect the other way counts as inactive or inconclusive.

SMILES	HTT cytoprotect	PKM2 activator	GLA inh pH 4.5	GLA spleen mod	HTT aggregate
Cc1ccc2cc(N)ccc2n1	3%[10 µM]	1%	0	2%	-16%[9.22 µM]
C=CCNS(=O)(=O)c1ncnc2nc[nH]c12	8%[10 µM]	x	x	x	x
Clc1cccc(NCc2nnc3n2CCCCC3)c1	4µM*	0%	2	2%	-6%
COC(=O)[C@@]1(Cc2ccc(OC)cc2)[C@H]2c3cc(C(=O)N4CCCC4)n(CCc4ccc(O)c(O)c4)c3C[C@H]2CN1C(=O)c1ccccc1	11µM*	u	-3	2%	x
C#CCCCO/N=C1/C[C@@H](O)[C@@H](O)[C@@H]2[C@@H]3C(=O)N(CC)C(=O)[C@H]3CC[C@H]12	1%[10 µM]	x	x	-8%[17.5 µM]	x
N#C/C(=N\O)c1nc(-c2ccccc2)cs1	-7%	-5%	8	6%	8.9µM*!
COC(=O)[C@@]1(Cc2ccc(F)cc2)[C@H]2c3cc(C(=O)N(C)C)n(Cc4ccc(Cl)c(C(F)(F)F)c4)c3C[C@H]2CN1C(=O)c1ccccc1	-60%	-2%	-7	0%	x
CCCOc1ccc(C(=O)NNC(=S)NC(=O)c2cc(-c3ccccc3)nc3ccccc23)cc1	16%	-3%	5	8%	7.1µM*
CN1CCN(c2ncc3nc(-c4ccccc4)c(=O)n(CCc4ccccc4)c3n2)CC1	-3%	x	x	1%	x
NC(=O)n1c(O)c(C(=O)c2cccs2)c2cc(Cl)ccc21	x	x	x	-24%	11µM*
CCCN1C(=O)/C(=C/c2ccc(N3CCCC3)c(C)c2)NC1=S	-106%	-5%	-28	u	13µM*
O=C1c2oc3ccccc3c(=O)c2C(c2cccc(Br)c2)N1Cc1ccco1 (configuration not stated)	-15%	20µM*	-7	2%	1%
COc1ccc(CC(=O)N2CCN(c3ccccn3)CC2)cc1OC	15%	-1%	-2	-2%	-1%
COc1cccc(-c2ccc3ncnc(NC4CC4)c3c2)c1	-222%	x	x	-3%	x
CC(=O)O[C@H]1CC[C@]2(C)C(=CC[C@H]3[C@H]4C[C@H]5O[C@]6(CC[C@H](C)CN6)[C@H](C)[C@@H]5[C@]4(C)CC[C@@H]32)C1	-3%[10 µM]	x	x	x	x
Cc1nc2cnc(Nc3ccccc3)nc2n(C2CC2)c1=O	-24%	x	x	2%	x
NC(=O)c1c(-c2ccc(Cl)cc2Cl)csc1NC(=O)Cc1ccccc1	0%[10 µM]	2%	-14	5%	11µM*
C/C(N)=C(/C#N)C(=O)CSc1ccc2c(c1)OCCO2	-26%	14µM*	-1	-2%	-9%
Cc1cc(=O)oc2cc(NS(=O)(=O)c3ccccc3)ccc12	-4%[10 µM]	16µM*	u	u	11%[9.22 µM]
Cc1cccc(N2CCN(S(=O)(=O)c3ccc4c(c3)OCCO4)CC2)c1C	x	13%	x	x	x
CCCc1ccc(OCc2ccc(C(=O)N3CCN(c4ccccn4)CC3)o2)c(OC)c1	-16%[0.074 µM]	0%	-11	1%	18µM*
C/C(N)=C(/C#N)C(=O)COC(=O)CSc1ccc2ccccc2c1	8%	0%	-2	-11%	-8%[9.22 µM]
C=CCC(O)c1ccccc1 (configuration not stated)	u	x	4	-6%	x
Cc1noc(C)c1C(=O)N1CCC2(CC1)CCN(C(c1ccccc1)c1ccccc1)CC2	u	x	x	25%	x
N#Cc1ccc(CN2CCC3(CCNCC3)CC2)cc1	u	x	x	12%	x
SMILES	HTT cytoprotect	PKM2 activator	GLA inh pH 4.5	GLA spleen mod	HTT aggregate
CCC(=O)N(C1=C(NC(C)C)C(=O)c2ccccc2C1=O)C(C)C	-4%[10 µM]	-1%	6	-11%	-3%[9.22 µM]
c1ccc2c(CCNc3ncnc4nc[nH]c34)c[nH]c2c1	6%	14%	0	2%	u
Cc1cccc(OCCSc2nc3c([nH]2)c(=N)ncn3Cc2ccccc2)c1	1%[10 µM]	4%	3	2%	-16%
Cn1c(=O)c2c(nc(Oc3ccc4ccccc4c3)n2C)n(C)c1=O	14%	1%	7	9%	1.4µM*
CCNC1=C(Cl)C(=O)c2ccccc2C1=O	-25%	15%	x	-16%	13µM*
COc1ccc(CNc2ccnc(-c3cccc(NS(C)(=O)=O)c3)n2)c(OC)c1	-52%	x	x	u	x
Nc1c(C(=O)Nc2ccc(S(=O)(=O)N3CCCC3)cc2)sc2nc3cc4c(cc3cc12)CCC4	-21%[10 µM]	3%	-8	5%	14µM*
CCN(CC)C[C@@H](O)CN1CCCCc2nc(C)c(C)cc21	13%[10 µM]	x	x	-3%[17.5 µM]	x
CC1(C)Cc2c(c(=S)nc(-c3ccccc3)n2CCO)CO1	20µM*	-11%	-3	11%	-26%
Cn1c(N)c(S(=O)(=O)c2ccc(Br)cc2)c2nc3ccccc3nc21	-31%	25µM*	u	u	-10%
O=Cc1ccccc1OCCOc1ccccc1C=O	-24%[10 µM]	-12%	-2	-2%	35µM*
COc1cc(NC(=O)c2c(F)c(F)c(F)c(F)c2F)c(OC)cc1Cl	7%[0.074 µM]	-5%	-14	-2%	20%
N#CCCn1c(=O)c(-c2cccs2)nc2cnc(Oc3ccccc3)nc21	20%	x	x	14%	x
Cc1cc(=O)oc2cc(O)c(CN(C)CC(=O)O)cc12	11%[10 µM]	x	x	x	x
CCS(=O)(=O)N1Cc2ccccc2CC1C(=O)Nc1ncc(C)s1 (configuration not stated)	-48%	u	1	-3%	-13%
CCN1CCc2c(sc(NC(=O)Nc3ccc(Cl)c(Cl)c3)c2C(N)=O)C1	x	5%	-10	2%	11µM*
Cc1ccc(NC(=S)NCCSc2ccc(Cl)cc2)cc1	-181%	-6%	-6	-3%	u
Cc1cc(NS(=O)(=O)c2ccccc2)cc(Cl)c1O	-9%	16µM*	0	3%	u
CC[C@H](C)[C@H](NC(=O)[C@H](Cc1ccccc1)NC(=O)[C@H](C)NC(=O)[C@H](CC(=O)O)NC(=O)[C@H](CCCCN)NC(=O)[C@H](CO)NC(=O)[C@@H]1CCCN1C(=O)[C@@H]1CCC(=O)N1)C(=O)NCC(=O)N[C@@H](CC(C)C)C(=O)N[C@@H](CCSC)C(N)=O	x	x	x	-6%	x
Cc1cc(C)c(S(=O)(=O)/N=C2\C=C(Nc3ccc(C(=O)O)cc3)C(=O)c3ccccc32)c(C)c1	x	-15%	x	x	x
O=c1[nH][nH]cc1C=Nc1cc(Cl)ccc1O	14µM*	7%	7	0%	-21%
